# Results filed as inconclusive are left out. Calls of active or inactive are those of the source. Unless noted, no cut-off is given here; in the data, nearly all actives have AC50 up to about 26 µM.
# What was measured:
# [1] = viability loss in pontine glioma line – cell-based, SU-DIPG-XVII, MIPE5.0, CellTiter-Glo, qHTS, dose response (AID 1347060); conditions: CellTiter-Glo ATP luminescence;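 for AC50: cells exposed to compound for 48 hours before viability readout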
# [2] = viability loss in pontine glioma line – cell-based, SU-DIPG-XIII, MIPE4.0, CellTiter-Glo, qHTS, dose response (AID 1347061; cut-off not given, nearly all actives have AC50 up to about 37 µM;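 note: cells exposed to compound for 48 hours before readout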); conditions: CellTiter-Glo ATP luminescence
# [3] = growth inhibition of DIPG cells – cell-based, MIPE4.0 library, CellTiter-Glo luminescence, qHTS (AID 1347066; cut-off not given, nearly all actives have AC50 up to about 30 µM;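 note: cells exposed to compound for 48 hours before readout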); conditions: SU-DIPG-VI viability, CellTiter-Glo ATP luminescence
# [4] = JHH-DIPG-1 glioma cell viability, MIPE5.0 library, CellTiter-Glo luminescence, qHTS (AID 1347067); conditions: JHH-DIPG-1 glioma viability, CellTiter-Glo ATP luminescence;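 note: cells exposed to compound for 48 hours before readout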
# [5] = growth inhibition of DIPG cells – cell-based, MIPE5.0 library, qHTS (AID 1347068; cut-off not given, nearly all actives have IC50 up to about 30 µM;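 for IC50: cells exposed to compound for 48 hours before viability readout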); conditions: SU-DIPG-XXV viability
# [6] = viability loss in pontine glioma line – cell-based, JHH-DIPG-1, MIPE4.0, CellTiter-Glo, qHTS, dose response (AID 1347062; cut-off not given, nearly all actives have AC50 up to about 27 µM;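 for AC50: cells exposed to compound for two days before readout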); conditions: JHH-DIPG-1 viability, CellTiter-Glo ATP luminescence
# [7] = viability loss in pontine glioma line – cell-based, SU-DIPG-IV, MIPE4.0, CellTiter-Glo, qHTS, dose response (AID 1347063; cut-off not given, nearly all actives have AC50 up to about 30 µM;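 note: compound exposure lasted 48 hours before the viability readout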); conditions: CellTiter-Glo ATP luminescence
# [8] = viability loss in pontine glioma line – cell-based, SU-DIPG-XIII, MIPE5.0, CellTiter-Glo, qHTS, dose response (AID 1347064; cut-off not given, nearly all actives have AC50 up to about 23 µM;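 for AC50: cells exposed to compound for 48 hours before the viability read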); conditions: CellTiter-Glo ATP luminescence
# [9] = viability loss in pontine glioma line – cell-based, SU-DIPG-XXV, MIPE5.0, CellTiter-Glo, qHTS, dose response (AID 1347065); conditions: CellTiter-Glo ATP luminescence;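 note: cells exposed to compound for 48 hours before ATP readout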
# [10] = viability loss with induced miR-34 in A549 – imaging, A549 dox-inducible miR-34, nuclei and caspase counts, primary screen (AID 1347080;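 active = compounds whose cell count with miR-34 switched on is under 0.7 times the count with it off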); conditions: A549 miR-34 inducible, Hoechst nuclei count, 48 h
# [11] = MELAS cybrid and Rieske KO viability enhancers – cell-based, MELAS cybrids, Rieske KO mouse fibroblasts, CellTiter-Glo, primary screen (AID 1508586;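 active = mean z-score across replicates of 1.96 or higher in either the MELAS or the Rieske mutant cell line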;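 note: z relative to plate mean and SD of compound and empty wells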); conditions: low glucose
# [12] = P. berghei load reduction in hepatocytes – cell-based, HepG2, luciferase luminescence, HepG2 viability, primary screen (AID 624349; in the data active = parasite load remaining mostly below about 12%, no sharp cut-off; inactive = mostly above about 10%;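 note: 100% = mean of DMSO negative control wells on the same plate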); conditions: P. berghei liver stage in HepG2, luciferase luminescence, concentration not given here; parasite load remaining: stronger effect = lower value; viability: measured here: HepG2 viability without parasites
# [13] = stronger effect = lower value, cell number ratio, induced over uninduced
# [14] = measured here: relative caspase fold change +Dox/-Dox
# [15] = measured here: total cells with miR-34 induction, stronger effect = lower value
# [16] = measured here: total cells without miR-34 induction
# [17] = MELAS cybrid survival, CellTiter-Glo 48 h, stronger effect = higher value
# [18] = Rieske KO mouse fibroblast survival, CellTiter-Glo 72 h
compound,measurement,setting,value
CC(=O)O[C@@]12CO[C@@H]1C[C@H](O)[C@@]1(C)C(=O)[C@H](O)C3=C(C)[C@@H](O)C[C@@](O)([C@@H](OC(=O)c4ccccc4)[C@H]21)C3(C)C,AC50,[1],23.5 µM (active)
same,outcome,[2],inactive
same,outcome,[3],inactive
same,outcome,[4],inactive
same,outcome,[5],inactive
O=C(O)CNC(=O)c1c(O)c2ccccc2n(Cc2ccccc2)c1=O,outcome,[1],inactive
same,outcome,[2],inactive
same,outcome,[6],inactive
same,outcome,[7],inactive
same,outcome,[8],inactive
same,outcome,[9],inactive
same,outcome,[3],inactive
same,outcome,[4],inactive
same,outcome,[5],inactive
same,fold change,[10]; [13],1.05 (inactive)
same,fold change,[10]; [14],0.358
same,cell count,[10]; [15],8330
same,cell count,[10]; [16],7930
same,z-score,[11]; [17],-0.124 (inactive)
same,z-score,[11]; [18],-0.159
NC(=O)[C@@H](CC1CC1)[C@@H](CCC(F)(F)F)C(=O)N[C@H]1N=C(c2ccccc2)c2cccc(F)c2NC1=O,outcome,[1],inactive
same,outcome,[8],inactive
same,outcome,[9],inactive
same,outcome,[5],inactive
C=C(C)[C@@H]1CCC(C)=C[C@H]1c1c(O)cc(CCCCC)cc1O,AC50,[1],26.3 µM (active)
same,AC50,[8],23.5 µM (active)
same,AC50,[4],23.5 µM (active)
O=S(=O)(F)Cc1ccccc1,outcome,[1],inactive
same,outcome,[6],inactive
same,outcome,[7],inactive
same,outcome,[8],inactive
same,outcome,[9],inactive
same,outcome,[3],inactive
same,outcome,[4],inactive
same,outcome,[5],inactive
same,fold change,[10]; [13],0.924 (inactive)
same,fold change,[10]; [14],0.551
same,cell count,[10]; [15],9940
same,cell count,[10]; [16],10800
same,z-score,[11]; [17],-0.358 (inactive)
same,z-score,[11]; [18],0.553
COC(=O)[C@@]12OC[C@]34[C@H]([C@@H](O)[C@@H]1O)[C@@]1(C)CC(=O)C(O)=C(C)[C@@H]1C[C@H]3OC(=O)[C@H](OC(=O)/C=C(\C)C(C)C)[C@@H]24,AC50,[1],0.0295 µM (active)
same,AC50,[8],0.059 µM (active)
same,AC50,[9],0.0105 µM (active)
same,AC50,[4],0.0525 µM (active)
same,IC50,[5],5.9 µM (active)
Cc1ncc(OC[C@@]2(c3cccc(F)c3)C[C@H]2C(=O)Nc2ccc(F)cn2)c(C)n1,outcome,[1],inactive
same,outcome,[8],inactive
same,outcome,[9],inactive
same,outcome,[4],inactive
same,outcome,[5],inactive
C[C@@H]1CC[C@@]2(OC1)O[C@H]1C[C@H]3[C@@H]4CC=C5C[C@@H](O[C@@H]6O[C@H](CO)[C@@H](O[C@@H]7O[C@@H](C)[C@H](O)[C@@H](O)[C@H]7O)[C@H](O)[C@H]6O[C@@H]6O[C@@H](C)[C@H](O)[C@@H](O)[C@H]6O)CC[C@]5(C)[C@H]4CC[C@]3(C)[C@H]1[C@@H]2C,AC50,[1],0.661 µM (active)
same,AC50,[6],2.35 µM (active)
same,AC50,[7],0.833 µM (active)
same,AC50,[8],0.148 µM (active)
same,AC50,[9],0.468 µM (active)
same,AC50,[3],5.26 µM (active)
same,AC50,[4],0.742 µM (active)
same,IC50,[5],3.72 µM (active)
CC(C)(C)c1cc(C=C(C#N)C#N)cc(Br)c1O,parasite load remaining,[12],43.4% (inactive)
same,viability,[12],165%
same,AC50,[1],20.9 µM (active)
same,AC50,[8],18.6 µM (active)
same,AC50,[9],23.5 µM (active)
same,AC50,[4],18.6 µM (active)
same,outcome,[5],inactive
same,fold change,[10]; stronger effect = lower value,0.886 (inactive)
same,fold change,[10]; [14],1.14
same,cell count,[10]; [15],7700
same,cell count,[10]; [16],8690
same,z-score,[11]; [17],-0.608 (inactive)
same,z-score,[11]; [18],-0.108
O=C(Nc1ccncc1)C(=O)c1cn(Cc2ccc(Cl)cc2)c2ccccc12,AC50,[1],0.295 µM (active)
same,AC50,[6],0.296 µM (active)
same,AC50,[8],1.66 µM (active)
same,AC50,[9],0.148 µM (active)
same,outcome,[3],inactive
same,AC50,[4],0.417 µM (active)
same,IC50,[5],0.372 µM (active)
COc1cc(C(=O)N2CC[C@@H](O)[C@@H](N)C2)cc2nc(-c3cc4ccccc4n3CC3CC3)n(C)c12,AC50,[1],23.5 µM (active)
same,AC50,[8],23.5 µM (active)
same,AC50,[9],29.5 µM (active)
same,AC50,[4],23.5 µM (active)
O=C(O)CNC(=O)C1C(=O)N(C2CCCCC2)C(=O)N(C2CCCCC2)C1=O,AC50,[1],20.9 µM (active)
same,outcome,[8],inactive
same,outcome,[9],inactive
same,outcome,[5],inactive
COc1ccc2c(c1)CN(C)CC2c1ccc(Cl)c(Cl)c1 (stereo not drawn),outcome,[2],inactive

# Reference: PubChem BioAssay
